Assay outcomes deposited in PubChem by National Center for Advancing Translational Sciences (NCATS).
Most compounds without a hit are left out; they make up all but 1.4% or so of the library.
S-ASM inh: blocks human secretory acid sphingomyelinase; 0.006% of 340,000 active; Potency, µM (titrated, usually from 57.5 µM), for the others: top-dose activity change, negative = inhibition, actives largely listed as inhibitors; AID 504937; placental ASM, HMU-PC fluorogenic substrate, 60 min; note: potency is the fitted concentration of half-maximal effect
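Steps: dispense placental human ASM, pin compound, wait 10 min at room temperature, add HMU-PC0 substrate at 9 uM final, incubate 60 min at 37 °C, add stop solution raising pH to 10, read fluorescence.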
ALOX12 inh: blocks human arachidonate 12S-lipoxygenase; P18054; purified 12hLO, xylenol orange hydroperoxide absorbance; Potency, µM (doses to about 108 µM), for inactives: at the highest dose activity change, negative = inhibition, usual class: inhibitors; 1.1% of 580,000 active; note: potency is the fitted concentration of half-maximal effect; % is set by controls: 0 for no effect and ±100 for the full control effect
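Purified human 12hLO at 150 nM in 25 mM Hepes, 0.01% Triton X-100, pH 7.0, preincubated 15 min at room temperature with compound. Reaction started with 40 uM arachidonic acid, 30 min at room temperature. Hydroperoxide measured by Fe-xylenol orange, 573/405 nm absorbance ratio.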
Vif-APOBEC3F blk: Vif-A3F binding inhibition; HeLa A3F-eYFP + Vif (tagged APOBEC3F with the HIV-1 protein that degrades it), YFP fluorescence increase; Potency, µM (titrated, usually from 46.1 µM), for the others: at the highest dose activity, negative = active; 0.2% of 390,000 active; note: potency is the fitted concentration of half-maximal effect; % of control where 0% means no effect; nearly all actives have a fitted effect of over 65% in size
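HeLa cells stably expressing A3F-eYFP plus Vif, plated and incubated overnight at 37 deg C, then exposed to compounds overnight at 37 deg C. Blocked degradation read as raised yellow fluorescence (Ex 488/Em 500-530).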
pAkt inh: inhibitors of Akt phosphorylation | Neuro2A IGF-stimulated pAkt S473 HTRF, 20 min; hits give low values | activity change, % for hits at 50 µM | 0.32% of 360,000 active | AID 651550; in the data active = activity change below about -80%; inconclusive = mostly about -51% to -80%; note: % is set by controls: 0 for no effect and ±100 for the full control effect
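Neuro2A cells in DMEM with 0.5% FBS, overnight at 37 deg C, given compound at single 50 µM final, then IGF (6 nM final) for 20 min at 37 deg C. Lysed; phospho-Akt Ser473 by HTRF after 24 h, 665/615 ratio.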
PTAP TSG101 blk: blocks PTAP/TSG101 interaction to inhibit HIV-1 budding | Potency, µM (series often up to 115 µM), for the others: at the top dose activity change, negative = inhibition, most hits filed as inhibitors | 340,000 tested, under 10 active | Fluorescence polarization, FITC-PTAP peptide / Tsg101 binding; active = well fitted inhibition curve with a large enough effect in the main read-out, with a control signal flat, not every such curve was filed as active; inconclusive = small, poorly fitted or top-dose-only effect, or effect the other way, or a change in a side signal; inactive = no such curve, though single readings can be large or run the other way; note: potency is the fitted concentration of half-maximal effect; % of control where 0% means no effect
Target sequence (Q99816 whole entry, looked up): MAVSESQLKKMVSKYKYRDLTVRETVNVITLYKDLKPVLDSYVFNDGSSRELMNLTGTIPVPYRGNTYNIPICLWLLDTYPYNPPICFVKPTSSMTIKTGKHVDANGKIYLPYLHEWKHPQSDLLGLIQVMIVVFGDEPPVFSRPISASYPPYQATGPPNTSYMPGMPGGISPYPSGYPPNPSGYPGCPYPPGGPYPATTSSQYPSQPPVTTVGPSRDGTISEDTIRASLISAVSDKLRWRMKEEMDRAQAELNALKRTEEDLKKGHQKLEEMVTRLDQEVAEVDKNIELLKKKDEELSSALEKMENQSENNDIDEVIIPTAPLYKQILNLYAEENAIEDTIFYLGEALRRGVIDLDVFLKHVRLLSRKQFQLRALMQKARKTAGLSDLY
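Tsg101 binding domain (10 uM final) was mixed with compound and a FITC-labeled PTAP peptide (50 nM final) in HEPES pH 7.5 buffer with NaCl, Tween 20, EDTA and TCEP; fluorescence polarization was read after 20 min at r.t.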
Vif-APOBEC3G blk: Vif-A3G binding inhibition; Q9HC16; HeLa A3G-eYFP + Vif (tagged APOBEC3G with the HIV-1 protein that degrades it), YFP fluorescence, overnight; Potency, µM (highest dose often 46.1 µM), inactives show at the highest dose activity, negative = active, actives largely listed as inhibitors; 0.076% of 410,000 active; note: potency is the fitted concentration of half-maximal effect; % is set by controls: 0 for no effect and ±100 for the full control effect; nearly all actives have a fitted effect of over 60% in size
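Read-out is eYFP fluorescence (Ex 488/Em 500-530) from Vif-expressing HeLa A3G-eYFP cells; more signal means A3G escaped Vif-mediated degradation. Cells plated overnight, compound pinned in, incubated overnight at 37 deg C.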
* hit, by the source's call; i = inactive; ? = inconclusive; . = not tested or not shown; [ ] = dose if it differs, or a comment. Unless noted, calls come from the whole dose curve; as a rule, active = well fitted curve in the direction sought with a large enough effect; inconclusive = small, poorly fitted or top-dose-only effect, or another doubt; inactive = no such curve, though single readings can be large; an effect the other way counts as inactive or inconclusive.

SMILES	S-ASM inh	ALOX12 inh	Vif-APOBEC3F blk	pAkt inh	PTAP TSG101 blk	Vif-APOBEC3G blk
CC(C)CCN1CC(Oc2cccc(C(=O)N3CCOCC3)c2)C1	.	-2.0%	.	.	.	.
COc1ccc(-c2cccc(-c3nc4ccc(Cl)cn4c3NC3CCCCC3)c2)cc1	94.9%	7.08µM*	5.7%	i	5.3%	0.0%
Cc1cc2nc3n(c(=O)c2n1CC(=O)Nc1ccc(Cl)cc1F)CCCC3	.	22.4µM*	.	.	.	.
CC(C)(C)C(=O)N1CCC2(CC1)NCCc1c2[nH]c2ccccc12	.	24.4%	.	.	.	.
COc1ccccc1-c1cc(C(=O)O)c2cc(C)cc(C)c2n1	.	28.2µM*	.	.	.	.
O=S1(=O)N=C(N(CCO)/N=C/c2ccc(Cl)cc2)c2ccccc21	33.3%	0.0%	-7.6%	i	-9.2%	-1.0%
S=c1[nH]c2ccc(Cc3ccc4[nH]c(=S)[nH]c4c3)cc2[nH]1	5.3%	44.7µM*	5.6%	i	-1.0%	1.8%
Cc1cccn2cc(-c3ccc(F)cc3)cc12	65.0%	-24.5%	3.3%	i	-12.1%	-1.4%
C[N+]1(CCCCCCCCCCCCCO)CCCC1	.	28.2µM*	.	.	.	.
c1ccc(COCc2ccccc2)cc1	.	18.3%	.	.	.	.
O=C1/C(=C\c2ccco2)SC(=S)N1c1ccc(O)cc1	-7.7%	?	-3.0%	i	-2.3%	-0.6%
CCC(=O)c1ccc(Oc2cc(C#N)c(C#N)cc2N2CCOCC2)cc1	.	55.1%	.	.	.	.
CC1=C(C(=O)Nc2ccccc2)C(c2ccccc2)NC(=S)N1 (stereo unspecified)	.	-48.0%	.	.	.	.
CN(C)N1C(=O)CC(c2ccc(F)cc2)C2=C1CC(C)(C)CC2=O (stereo unspecified)	.	43.4%	.	.	.	.
COc1cccc(CC(=O)N2CCC3(CC2)NC(=O)N(c2ccccc2)N3)c1	.	3.16µM*	.	.	.	.
Fc1cccc(NC(=S)NNc2c3ccccc3nc3ccccc23)c1	74.3%	39.8µM*	0.5%	i	-4.6%	1.5%
CSc1nc2ccccc2n1CC(=O)Nc1cc(C(F)(F)F)ccc1N1CCOCC1	-8.6%	2.1%	9.0%	-119.8%*	-0.3%	4.8%
O=C(O)CCC(=O)Nc1sc2c(c1C(=O)Nc1cccc3ccccc13)CCCCC2	10.6%	?	0.2%	i	-5.8%	-0.6%
CCOC(=O)c1nnn(CC(=O)N2N=C(c3ccccc3)CC2c2ccccc2)c1C(=O)OCC (stereo unspecified)	-8.0%	-21.8%	-13.9%	-82.8%*	1.0%	1.8%
CC(=O)NCCNC[C@@H]1C=C(C)[C@H](Cc2nnc(-c3ccccc3)o2)C[C@H]1C(C)C	.	21.8%[176 µM]	.	.	.	.
O=C1NC(=S)S/C1=C\c1ccc(SCc2ccccc2)o1	-19.9%	12.6µM*	-16.1%	i	2.5%	-21.7%
O=C(O)/C=C/C(=O)NCc1csc2ccccc12	1.7%	25.1µM*	1.9%	i	-2.8%	-2.7%
N#Cc1nc(-c2ccccc2)oc1NCc1ccccc1	.	-15.1%	.	.	.	.
CO/N=C\CC(=O)Nc1ccc(Cl)c(Cl)c1	8.9%	39.8µM*	-4.1%	i	0.2%	?
O=C(O)c1cc(N/N=C/c2ccc(OCc3ccccc3)cc2)ccc1Cl	0.5%	?	-9.6%	i	-4.2%	1.0%
Nc1nc(CN2CCCCCC2)nc(Nc2ccccc2)n1	2.1%	-5.6%	8.3%	i	0.3%	0.0%
Oc1ccc(/C=N/NC(=S)NC2CC3CCC2C3)cc1 (stereo unspecified)	-1.9%	17.8µM*	-1.7%	i	0.8%	-0.4%
C=C(C)CNC(=S)N/N=C1\CCCCc2ccccc21	0.3%	35.5µM*	?	i	0.8%	-9.2%
CC(C)C(=O)/C(C#N)=C\c1cccc([N+](=O)[O-])c1	.	-50.0%	.	.	.	.
CCN1C(=O)/C(=C/c2ccc(N3CCCC3)cc2)NC1=S	-22.3%	?	25.1µM*	i	?	8.91µM*
